The text below walks through data of PubChem BioAssay.

Test [1] in a line: inhibitors of TNFa-induced NFkB p65 translocation, primary screen, imaging, HUVEC, MLSMR starter and 10KST1 sets (AID 438;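 active = inhibition above 20% together with a positive visual image hit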;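 also: compound added about 3h40 before a 20 min TNFalpha stimulation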;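 as to inhibition: signal is the nuclear over cytoplasmic p65 intensity ratio per well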). As to conditions: HUVEC TNFa-induced p65 nuclear translocation; cell count: measured here: nuclei count (cytotoxicity indicator), at 2.08 µM; inhibition: at 2 µM, stronger effect = higher value, 0% TNFa-plus-vehicle, 100% no-TNFa wells.
Test [2] can be described thus: reduction of polyQ htt aggregates in cells – imaging, exon1htt(103Q)mCFP cells, high-content imaging, primary screen (AID 483;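 active = visual image review flags a hit and inhibition of aggregation exceeds 20%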;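 also: compound exposure lasted 3 days before fixation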;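 as to nuclei count: percent of the per-plate median nuclei count of sample wells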). Particulars: exon1htt(103Q)mCFP cell line, aggregate imaging, at 2 µM; inhibition of aggregation: stronger effect = higher value; nuclei count: measured here: cell count, toxicity.
Test [3] in a line: endothelial E-selectin expression blockers – imaging, HUVEC, immunofluorescence, MLSMR starter and 10KST1 sets, primary screen (AID 487;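 active = visually confirmed hit in the image check and inhibition above 20%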;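 as to inhibition: signal is fraction of cell area covered by stained E-selectin grains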;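 as to nuclei count: 100% = median nuclei count of all wells on the same plate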). Particulars: HUVEC TNFalpha-induced E-selectin immunofluorescence imaging, at 2 µM; inhibition: stronger effect = higher value; nuclei count: measured here: cell number, toxicity.
In test [4] the target is Voltage-gated potassium channel subunit beta-2 (Rattus norvegicus) (UniProt P62483). The test can be described thus: inhibitors of rat Kvbeta2 reductase activity – biochemical, NADPH fluorescence, primary screen (AID 622;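 active = fluorescence slope higher than the sample average by over 3 SD, cut at about -0.22 in these data, passing the limit was not always enough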;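 also: slope of raw intensity against log time taken from 70 to 1610 s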). Particulars: recombinant KvBeta, 4-cyanobenzaldehyde reduction, at 10 µM, stronger effect = higher value.
Chain of Voltage-gated potassium channel subunit beta-2 (Rattus norvegicus) (P62483 whole entry, looked up): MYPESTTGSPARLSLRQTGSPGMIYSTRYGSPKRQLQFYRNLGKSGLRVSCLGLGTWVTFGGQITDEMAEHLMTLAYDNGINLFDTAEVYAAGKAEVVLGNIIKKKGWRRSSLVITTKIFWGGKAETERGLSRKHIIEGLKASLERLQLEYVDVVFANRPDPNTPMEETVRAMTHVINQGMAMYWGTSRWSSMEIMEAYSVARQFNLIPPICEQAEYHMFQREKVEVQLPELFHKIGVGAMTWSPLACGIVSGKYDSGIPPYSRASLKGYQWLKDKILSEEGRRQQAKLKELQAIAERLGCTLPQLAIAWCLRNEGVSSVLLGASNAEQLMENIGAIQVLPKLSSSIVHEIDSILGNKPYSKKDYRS
The target is the same in test [5]. The test can be described thus: enhancers of rat Kvbeta2 NADPH turnover – biochemical, NADPH fluorescence, primary screen (AID 623).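 Also: fluorescence intensity change per second fitted from 20 to 320 s.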 As to conditions: Recombinant KvBeta, NADPH fluorescence decrease slope, 10 min; at 10 µM; stronger effect = lower value.
In test [6] the target is Alpha-2C adrenergic receptor (Homo sapiens) (UniProt P18825). Kind of test: compounds altering alpha2C-coupled GIRK flux – cell-based, HEK293 alpha2C/GIRK1/2, thallium flux, primary screen (AID 624;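 active = fluorescence slope after compound addition differing from the mean of all screened samples at 99.7% confidence, in either direction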;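 also: slope of fluorescence ratio to pre-addition baseline per second over 15 to 24 s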). As to conditions: thallium flux BTC fluorescence, at 10 µM, actives lie on both sides.
Chain of Alpha-2C adrenergic receptor (Homo sapiens) (P18825 whole entry, looked up): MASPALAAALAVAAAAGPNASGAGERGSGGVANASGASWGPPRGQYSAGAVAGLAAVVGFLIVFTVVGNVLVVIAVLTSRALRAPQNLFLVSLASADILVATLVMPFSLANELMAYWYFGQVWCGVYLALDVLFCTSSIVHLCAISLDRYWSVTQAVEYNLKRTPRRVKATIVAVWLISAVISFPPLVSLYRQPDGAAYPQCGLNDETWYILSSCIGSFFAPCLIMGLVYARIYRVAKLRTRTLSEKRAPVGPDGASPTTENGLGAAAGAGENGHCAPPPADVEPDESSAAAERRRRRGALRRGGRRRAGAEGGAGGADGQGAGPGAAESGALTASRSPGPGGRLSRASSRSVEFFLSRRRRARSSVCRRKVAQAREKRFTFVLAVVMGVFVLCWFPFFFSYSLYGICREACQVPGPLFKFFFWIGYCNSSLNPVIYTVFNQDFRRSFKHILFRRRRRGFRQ
Test [7] in a line: blockers of RIG-like receptor reporter activation – cell-based, Sendai virus stimulus, luciferase, 10K MLSCN set, TLR/RLR signaling modifier project, primary screen (AID 602276;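 active = inhibition at or above 50% at 10 µM; inactive = inhibition below 50%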;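 also: firefly luciferase from ISG56 promoter only with Renilla not read in this screen; 0% = Sendai virus plus DMSO and 100% = medium plus DMSO without virus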). Particulars: HEK293 RL24 IRF3 luciferase reporter, at 10 µM, stronger effect = higher value.
Test [8] can be described thus: TLR3 IRF3 reporter activation blockers – cell-based, poly I:C stimulus, luciferase, 10K MLSCN set, primary screen (AID 602277;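 active = inhibition of the reporter signal at or above 50%; inactive = inhibition below 50%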). Particulars: HEK293-TLR3 RL24 IRF3 luciferase reporter, at 10 µM, stronger effect = higher value. A general note: In a reporter assay the amount or activity of a reporter protein is the signal.

Activity calls are given as the source filed them.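 The calls were made as follows, unless noted: active = NADPH fluorescence slope more negative than the mean of all samples by about 3 SD, 99.7% confidence; inactive = the rest.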

For orientation: inhibition means the drop in the measured response relative to a control, in per cent.

Take `Cc1cc(C)nc(SCC(=O)Nc2ncc3c(n2)CCCC3=O)n1`: the cell count in test [1] is 188. Further, the inhibition in test [1] was -8.6% (inactive); in test [3], -9.1% (inactive); in test [7] it was 6.63% (inactive); in test [8], 11.4% (inactive). Besides, the inhibition of aggregation in test [2] was 10.1% (inactive). Also, the figures for the nuclei count in test [2] and in test [3] were 98.6% and 85.2%, respectively. The fluorescence slope in test [4] was -0.622 (inactive). The NADPH fluorescence slope in test [5] was -1.1e-05 (inactive). Moreover, the slope in test [6] was 0.00766 (inactive).

Consider `COC(=O)Cc1c(C)c2ccc(OCC(=O)N3CCOCC3)cc2oc1=O`, for which the cell count in test [1] worked out at 439. In addition, the inhibition was 15.7% (inactive) in test [1], -28.7% (inactive) in test [3], 17.8% (inactive) in test [7] and 13.9% (inactive) in test [8]. The inhibition of aggregation in test [2] is 7.7% (inactive). Moreover, the values for the nuclei count in test [2] and in test [3] were 113% and 74.6%, respectively. Further, the fluorescence slope in test [4] was -0.363 (inactive). In test [5], the NADPH fluorescence slope is -1.5e-05 (inactive). Further, the slope in test [6] is 0.00545 (inactive).

Consider `CN(C)C(=O)N1CCC(C(=O)NC2CCCCCCC2)CC1`, for which the cell count in test [1] was found to be 545. Moreover, the inhibition was 7.4% (inactive) in test [1], -48.1% (inactive) in test [3], 13% (inactive) in test [7] and 18.9% (inactive) in test [8]. Further, the inhibition of aggregation in test [2] is 36.8% (active). In addition, the nuclei count in test [2] is 49.6%; in test [3] it was 106%. The fluorescence slope in test [4] was -0.381 (inactive). Further, in test [5], the NADPH fluorescence slope was -2.2e-05 (inactive). Moreover, in test [6], the slope was 0.00533 (inactive).

`COc1ccc(-c2nc(C#N)c(N3CCN(c4ccccc4)CC3)o2)cc1`: the cell count in test [1] worked out at 841. Further, the inhibition in test [1] was 1.4% (inactive); in test [3], -64.6% (inactive); in test [7] it was 5.66% (inactive); in test [8] it was 24.4% (inactive). For the same molecule, the inhibition of aggregation in test [2] is -19.5% (inactive). Moreover, the nuclei count is 96.2% in test [2] and 118% in test [3]. The fluorescence slope in test [4] was -0.577 (inactive). For the same molecule, the NADPH fluorescence slope in test [5] is 1.4e-05 (inactive). The slope in test [6] is 0.00659 (inactive).

In the case of `CCOC(=O)CSc1nnc(CCc2nc3ccccc3[nH]2)n1C`, the cell count in test [1] is 349. Also, the inhibition is -1% (inactive) in test [1], 12.7% (inactive) in test [3], -7.44% (inactive) in test [7] and 100% (active) in test [8]. Further, the inhibition of aggregation in test [2] was 23.8% (inactive). Moreover, the values for the nuclei count in test [2] and in test [3] were 73% and 93.2%, respectively. For the same molecule, the fluorescence slope in test [4] is -0.441 (inactive). In test [5], the NADPH fluorescence slope is -2.8e-05 (inactive). The slope in test [6] was 0.00684 (inactive).

Take `O=C(O)C1C2C=CC3(CN(C4CCCC4)C(=O)C13)O2` (centres undefined): the cell count in test [1] amounted to 521. For the same molecule, the inhibition in test [1] is -3.4% (inactive); in test [3], -23.3% (inactive); in test [7], 12.5% (inactive); in test [8], 38% (inactive). Moreover, the inhibition of aggregation in test [2] was 24.1% (inactive). For the same molecule, the nuclei count in test [2] stood at 69.2%; in test [3], 97.3%. Besides, the fluorescence slope in test [4] was -0.546 (inactive). Moreover, the NADPH fluorescence slope in test [5] was -1.2e-05 (inactive). The slope in test [6] was 0.00708 (inactive).

Turning to `Nc1nc2n(n1)C(c1cccc(Br)c1)CC(c1ccc(F)cc1)N2` (centres undefined), the cell count in test [1] came out at 886. Besides, the inhibition in test [1] was -6.1% (inactive); in test [3], -59% (inactive); in test [7], 2.63% (inactive); in test [8], 15.8% (inactive). Moreover, the inhibition of aggregation in test [2] is 9.7% (inactive). In addition, the nuclei count in test [2] turned out to be 110%; in test [3], 102%. Further, the fluorescence slope in test [4] is -0.608 (inactive). Also, the NADPH fluorescence slope in test [5] is 7.7e-06 (inactive). In test [6], the slope was 0.00861 (inactive).

As to `CC1(C)NC(=O)N(CC(O)CN2CCCC2)C1=O` (centres undefined), the cell count in test [1] is 317. For the same molecule, the inhibition was -4.8% (inactive) in test [1], -48.6% (inactive) in test [3], 6.37% (inactive) in test [7] and -4.68% (inactive) in test [8]. Moreover, the inhibition of aggregation in test [2] was 4.1% (inactive). Moreover, the nuclei count in test [2] was found to be 85.6%; in test [3], 72.8%. Besides, the fluorescence slope in test [4] was -0.543 (inactive). Besides, the NADPH fluorescence slope in test [5] was 4.5e-05 (inactive). The slope in test [6] was 0.00702 (inactive).

For `CCOC(=O)CN1CC23C=CC(O2)C(C(=O)Nc2ccc(OCC)cc2)C3C1=O` (centres undefined), the cell count in test [1] was 615. Moreover, the inhibition was 0.7% (inactive) in test [1], -5.7% (inactive) in test [3], 7.04% (inactive) in test [7] and 15.5% (inactive) in test [8]. Also, the inhibition of aggregation in test [2] was -10.5% (inactive). Further, the results for the nuclei count in test [2] and in test [3] were 112% and 106%, respectively. In addition, the fluorescence slope in test [4] is -0.517 (inactive). In addition, the NADPH fluorescence slope in test [5] was -1.3e-05 (inactive). For the same molecule, the slope in test [6] was 0.00673 (inactive).

Take `Cn1c(=O)n(Cc2ccc(F)cc2)c(=O)c2c1nc1n2CCCN1Cc1ccccc1`: the cell count in test [1] is 698. For the same molecule, the inhibition in test [1] was 1.6% (inactive); in test [3] it was -41.3% (inactive); in test [7], 7.62% (inactive); in test [8] it was 12.8% (inactive). In addition, the inhibition of aggregation in test [2] is -3.6% (inactive). For the same molecule, the nuclei count in test [2] worked out at 119%; in test [3], 148%. The fluorescence slope in test [4] is -0.448 (inactive). Besides, the NADPH fluorescence slope in test [5] was -6e-05 (inactive). In addition, the slope in test [6] was 0.00383 (inactive).

Regarding `c1ccc(-c2oc3ncnc(NCCN4CCOCC4)c3c2-c2ccccc2)cc1`, the cell count in test [1] came out at 365. The inhibition was -11.4% (inactive) in test [1], -121% (inactive) in test [3], 13.9% (inactive) in test [7] and 16% (inactive) in test [8]. Further, the inhibition of aggregation in test [2] is -1.8% (inactive). Further, the results for the nuclei count in test [2] and in test [3] were 102% and 106%, respectively. Besides, the fluorescence slope in test [4] is -0.512 (inactive). In addition, in test [5], the NADPH fluorescence slope was -8.4e-05 (inactive). In addition, the slope in test [6] was 0.00536 (inactive).

On to `Cc1ccc(CCC(=O)Nc2ccc(S(N)(=O)=O)cc2)o1`, for which, in test [1], the cell count is 543. For the same molecule, the inhibition in test [1] is 0% (inactive); in test [3], -67.7% (inactive); in test [7], -2.49% (inactive); in test [8], 2.2% (inactive). Besides, the inhibition of aggregation in test [2] was -16.3% (inactive). The values for the nuclei count in test [2] and in test [3] were 111% and 99.7%, respectively. In addition, the fluorescence slope in test [4] is -0.614 (inactive). Moreover, the NADPH fluorescence slope in test [5] was 5.3e-06 (inactive). In addition, in test [6], the slope is 0.00583 (inactive).

For the molecule `C[C@H](NC(=O)NCc1cccs1)C(=O)O`, the cell count in test [1] stood at 378. The inhibition is 4.3% (inactive) in test [1], -52.5% (inactive) in test [3], 5.25% (inactive) in test [7] and 4.63% (inactive) in test [8]. Moreover, in test [2], the inhibition of aggregation was -9.8% (inactive). The figures for the nuclei count in test [2] and in test [3] were 102% and 72.1%, respectively. In addition, the fluorescence slope in test [4] was -0.576 (inactive). Moreover, the NADPH fluorescence slope in test [5] is -5.7e-05 (inactive). Besides, the slope in test [6] was 0.00368 (inactive).

On to `Cc1ccc(-n2c(=O)c(C#N)cc3c(=O)n4ccccc4nc32)cc1`, for which the cell count in test [1] was 338. For the same molecule, the inhibition in test [1] was 3.6% (inactive); in test [3] it was -31% (inactive); in test [7] it was 5.28% (inactive); in test [8], 26.9% (inactive). Besides, in test [2], the inhibition of aggregation is -21.9% (inactive). In addition, the values for the nuclei count in test [2] and in test [3] were 99.9% and 102%, respectively. The fluorescence slope in test [4] is -0.232 (inactive). In test [5], the NADPH fluorescence slope is 9.6e-06 (inactive). The slope in test [6] was 0.00607 (inactive).
